# Experimental data as given in PubChem BioAssay (NCATS).
# Records with an inconclusive call do not appear. Entries that show only a call come without a potency. Values without a mark were called inactive. The source made the active and inactive calls. Calls come from the whole dose curve; as a rule, active = well fitted curve in the direction sought with a large enough effect; inconclusive = small, poorly fitted or top-dose-only effect, or another doubt; inactive = no such curve, though single readings can be large; an effect the other way counts as inactive or inconclusive.
# Columns and labels:
# [1] = target: Rap guanine nucleotide exchange factor 3 (Homo sapiens) (UniProt O95398); assay: Confirmatory qHTS for antagonist of cAMP-regulated guanine nucleotide exchange factor 3 (EPAC1) (AID 1645880); note: nearly all actives have a fitted effect of over 55% in size; note: potency is the fitted concentration of half-maximal effect
# Method in brief: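 Nucleotide exchange uses 100 nM EPAC1, 250 nM RAP1B-BODIPY-GDP and 50 uM GDP, with compounds in a concentration-titration series. After 5 min at room temperature, fluorescence (480 nm ex/540 nm em) is read every 5 min for 30 min. Data are normalized to control ATA and DMSO.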
# [2] = target: Rap guanine nucleotide exchange factor 3 (Homo sapiens) (UniProt O95398); assay: Confirmatory qHTS for agonist of cAMP-regulated guanine nucleotide exchange factor 3 (EPAC1) (AID 1645881); note: nearly all actives have a fitted effect of over 75% in size; note: potency is the fitted concentration of half-maximal effect;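 for activation: EPAC1 catalysed release of BODIPY-GDP from Rap1B seen as fluorescence loss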
# [3] = target: Rap guanine nucleotide exchange factor 4 (Homo sapiens) (UniProt Q8WZA2); assay: Confirmatory qHTS for agonist of cAMP-regulated guanine nucleotide exchange factor 4 (EPAC2) (AID 1645884);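 note: nucleotide exchange releases bodipy-GDP from Rap1 and this lowers its fluorescence; nearly all actives have a fitted effect of over 65% in size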; note: potency is the fitted concentration of half-maximal effect
# [4] = target: Rap guanine nucleotide exchange factor 4 (Homo sapiens) (UniProt Q8WZA2); assay: Confirmatory qHTS for antagonist of cAMP-regulated guanine nucleotide exchange factor 4 (EPAC2) (AID 1645885); note: nearly all actives have a fitted effect of over 25% in size; note: potency is the fitted concentration of half-maximal effect
# [5] = target: Rap guanine nucleotide exchange factor 3 (Homo sapiens) (UniProt O95398); assay: Counterscreen qHTS for antagonist of cAMP-regulated guanine nucleotide exchange factor 3 (EPAC1) (AID 1645888);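 note: fluorescence loss as bound BODIPY-GDP is released from Rap1B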
# Method in brief: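 Rap1B-BODIPY-GDP 250 nM + GDP 50 uM; cpds 7-pt, final 9.74 nM–152 uM (activator mode) or from 7.32 nM upwards (inhibitor mode); RT; FI 480/540 nm at 5 and 30 min, then ± cAMP, reread.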
# Sequence of Rap guanine nucleotide exchange factor 3 (Homo sapiens) (O95398 whole entry, looked up): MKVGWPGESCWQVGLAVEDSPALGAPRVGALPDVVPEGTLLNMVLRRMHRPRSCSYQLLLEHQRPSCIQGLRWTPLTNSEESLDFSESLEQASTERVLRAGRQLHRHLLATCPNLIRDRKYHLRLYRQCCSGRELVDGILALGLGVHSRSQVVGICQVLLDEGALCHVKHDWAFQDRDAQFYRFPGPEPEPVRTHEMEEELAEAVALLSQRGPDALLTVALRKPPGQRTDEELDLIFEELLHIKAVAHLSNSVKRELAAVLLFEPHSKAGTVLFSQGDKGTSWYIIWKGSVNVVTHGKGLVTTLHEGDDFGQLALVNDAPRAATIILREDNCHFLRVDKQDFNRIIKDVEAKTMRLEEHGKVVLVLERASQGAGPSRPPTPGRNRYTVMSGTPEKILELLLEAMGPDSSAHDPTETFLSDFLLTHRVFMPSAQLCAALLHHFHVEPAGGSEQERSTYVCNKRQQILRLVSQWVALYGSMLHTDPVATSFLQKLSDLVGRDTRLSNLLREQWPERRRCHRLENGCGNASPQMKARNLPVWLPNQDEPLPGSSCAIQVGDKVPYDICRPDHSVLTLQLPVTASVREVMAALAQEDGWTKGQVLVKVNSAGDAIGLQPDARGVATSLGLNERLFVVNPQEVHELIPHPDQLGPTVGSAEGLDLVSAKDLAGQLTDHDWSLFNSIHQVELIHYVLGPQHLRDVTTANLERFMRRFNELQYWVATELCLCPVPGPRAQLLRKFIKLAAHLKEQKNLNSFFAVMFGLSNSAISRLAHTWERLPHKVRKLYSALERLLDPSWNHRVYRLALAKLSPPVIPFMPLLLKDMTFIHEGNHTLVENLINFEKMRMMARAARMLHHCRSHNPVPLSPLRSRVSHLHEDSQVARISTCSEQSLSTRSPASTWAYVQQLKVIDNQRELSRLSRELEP
# Sequence of Rap guanine nucleotide exchange factor 4 (Homo sapiens) (Q8WZA2 whole entry, looked up): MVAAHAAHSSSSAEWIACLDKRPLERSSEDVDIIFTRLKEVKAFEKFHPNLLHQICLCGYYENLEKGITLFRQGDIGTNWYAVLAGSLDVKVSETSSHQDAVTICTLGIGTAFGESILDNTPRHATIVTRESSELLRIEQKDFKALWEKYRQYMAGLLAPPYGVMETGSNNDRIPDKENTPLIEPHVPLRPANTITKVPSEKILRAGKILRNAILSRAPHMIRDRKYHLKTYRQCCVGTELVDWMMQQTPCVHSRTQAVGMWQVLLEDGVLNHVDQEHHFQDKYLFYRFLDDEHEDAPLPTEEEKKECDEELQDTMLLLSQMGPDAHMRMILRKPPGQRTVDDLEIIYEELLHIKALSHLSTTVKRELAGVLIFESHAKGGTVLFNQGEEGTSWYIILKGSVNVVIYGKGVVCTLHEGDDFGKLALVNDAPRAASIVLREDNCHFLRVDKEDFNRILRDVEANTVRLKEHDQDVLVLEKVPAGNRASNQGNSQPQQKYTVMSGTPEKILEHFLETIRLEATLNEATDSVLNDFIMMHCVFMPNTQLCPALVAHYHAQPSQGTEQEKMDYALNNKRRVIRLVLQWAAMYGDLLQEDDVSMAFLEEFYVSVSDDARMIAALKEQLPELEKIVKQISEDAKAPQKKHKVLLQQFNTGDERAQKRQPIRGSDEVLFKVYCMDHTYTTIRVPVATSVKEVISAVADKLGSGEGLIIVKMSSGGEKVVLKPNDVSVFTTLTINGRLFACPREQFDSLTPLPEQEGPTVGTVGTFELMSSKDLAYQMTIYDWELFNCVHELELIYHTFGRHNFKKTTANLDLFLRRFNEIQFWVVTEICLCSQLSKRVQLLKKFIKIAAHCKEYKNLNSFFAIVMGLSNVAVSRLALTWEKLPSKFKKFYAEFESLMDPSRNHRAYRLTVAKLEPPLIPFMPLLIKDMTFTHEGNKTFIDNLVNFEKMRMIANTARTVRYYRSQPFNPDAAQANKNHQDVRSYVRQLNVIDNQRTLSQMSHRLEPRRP
SMILES,Potency [1],Potency [2],Potency [3],Potency [4],Potency [5],outcome [4],activation [3],"activity change, negative = inhibition [5]"
CCOc1ccc(-n2c(=O)[nH]cc(C(=O)Nc3ccc(OC)c(OC)c3)c2=O)cc1,inactive,inactive,inactive,inactive,inactive,,,
CCc1cccc2sc(N3CCN(C(=O)C4CC4)CC3)nc12,inactive,inactive,inactive,,inactive,inactive [at 12.7 µM],,
CN1\C(=C/C=C/C=C/C=[N+](C)C)C(C)(C)c2ccccc21,39.8 µM (active),inactive,,inactive,,,"2.26% [at 17.1 µM, percent relative to cAMP agonist control]",43.3% [at 30.8 µM]
COCCn1c(=N)c(C(=O)NC2CCCC2)cc2c(=O)n3cc(C)ccc3nc21,inactive,inactive,inactive,inactive,inactive,,,
CC(C)c1ccc(NS(=O)(=O)c2cn(C)c(=O)n(C)c2=O)cc1,inactive,inactive,inactive,6.01 µM (active),inactive,,,
COC(=O)c1ccc(OC(=O)c2ccc(OC)cc2)c(OC)c1,inactive,inactive,,inactive,,,"7.15% [at 17.1 µM, percent relative to cAMP agonist control]",-8.27% [at 30.8 µM]
COc1cc2cnc(-c3ccccc3)c(C(=O)c3ccc(F)cc3)c2cc1OC,inactive,inactive,,inactive,,,"4.26% [at 17.1 µM, percent relative to cAMP agonist control]",-6.2% [at 30.8 µM]
Cc1cc(C)c(NC(=O)Cn2c(=O)n(Cc3ccc(C(=O)NCc4ccco4)cc3)c(=O)c3sccc32)c(C)c1,75.7 µM (active),inactive,inactive,inactive,inactive,,,
Cc1ccc(S(=O)(=O)N2[C@@H](c3ccc(Br)cc3)C(C(=O)O)=CC[C@H]2c2ccc(Cl)cc2)cc1,75.7 µM (active),inactive,inactive,inactive,inactive,,,
N#C/C(=C/c1ccc(N2CCOCC2)o1)C(=O)Nc1ccccc1,inactive,112 µM (active),100 µM (active),75.7 µM (active),inactive,,,
CC(C)(C)c1ccc(N=C2SCC(=O)N2Cc2cccs2)cc1,inactive,inactive,inactive,inactive,inactive,,,
COc1ccc2ccccc2c1C(=O)/C=C\c1ccoc1,42.6 µM (active),inactive,inactive,inactive,inactive,,,
COC(=O)c1cc2sc(C)cc2n1Cc1ccccc1,inactive,inactive,inactive,inactive,inactive,,,
CCCCn1c(CN2CCOCC2)nc2c1c(=O)n(C)c(=O)n2C,inactive,inactive,inactive,inactive,inactive,,,
Cc1[nH]c2ccccc2c1C(c1ccccc1)c1cccs1 (stereo not given),inactive,inactive,inactive,inactive,inactive,,,
C/C(=N\N1C(=O)c2ccccc2NC1c1ccco1)c1ccccc1O (stereo not given),75.7 µM (active),inactive,inactive,inactive,inactive,,,
Cc1ccc(NC(=O)C2CCCN2S(=O)(=O)c2cccc3nsnc23)c(Br)c1 (stereo not given),inactive,inactive,inactive,,inactive,inactive [at 12.7 µM],,
COC(=O)c1ccc(CNC(=O)/C=C/[C@H]2O[C@@H](n3cc(C)c(=O)[nH]c3=O)C[C@@H]2O)cc1,inactive,inactive,inactive,inactive,inactive,,,

SMILES,Potency [1],Potency [2],Potency [3],Potency [4],Potency [5],outcome [4],activation [3],"activity change, negative = inhibition [5]"
S=C(Nc1ccccc1)Nc1ccccn1,inactive,inactive,,inactive,,,"9.11% [at 17.1 µM, percent relative to cAMP agonist control]",9.21% [at 30.8 µM]
CCCc1cc(=O)[nH]c(SCC(=O)Nc2sc3c(c2C#N)CCC(C)C3)n1 (stereo not given),89.1 µM (active),inactive,,0.135 µM (active),,,"4.56% [at 17.1 µM, percent relative to cAMP agonist control]",-6.17% [at 30.8 µM]
O=C(c1ccco1)N(Cc1ccc([N+](=O)[O-])cc1)c1ccc(Br)cc1,inactive,inactive,,inactive,,,"-0.906% [at 17.1 µM, percent relative to cAMP agonist control]",10.5% [at 30.8 µM]
C[C@H](c1ccccc1)N1C[C@@H](COCc2ccccc2)Oc2cc(N3CC[C@@H](O)C3)ccc2S1(=O)=O,inactive,inactive,inactive,inactive,inactive,,,
Cc1ccc(NC(=O)c2ccc(Cl)cc2Cl)c(C(=O)c2ccccc2)c1,inactive,inactive,inactive,,inactive,inactive [at 12.7 µM],,
OC1CCN(c2c3c(nc4cc(-c5cccc(F)c5)nn24)CCCC3)CC1,inactive,inactive,inactive,inactive,inactive,,,
Oc1ccc(Br)cc1C=Nc1cccn2cc(-c3ccccc3)nc12,84.9 µM (active),inactive,inactive,75.7 µM (active),inactive,,,
CN1CCN(CCC(=O)Nc2ccc(Cl)cc2)CC1,inactive,inactive,inactive,inactive,inactive,,,
COc1cccc(NC(=O)CSc2nnc3[nH]c(=O)cc(-c4ccccc4)n23)c1,inactive,inactive,inactive,inactive,inactive,,,
C=CCN(c1ccccc1)S(=O)(=O)c1cccc(C(=O)N2CC(C)CC(C)C2)c1 (stereo not given),inactive,inactive,inactive,inactive,inactive,,,
CCCCn1c(N)c(N(CCOC)C(=O)c2ccc(C)c(S(=O)(=O)N3CCCCC3)c2)c(=O)[nH]c1=O,inactive,inactive,inactive,inactive,inactive,,,
CCOC(=O)COc1ccc(Br)cc1/C=C\c1[nH]c(=O)[nH]c(=O)c1[N+](=O)[O-],20 µM (active),inactive,,inactive,,,"4.81% [at 17.1 µM, percent relative to cAMP agonist control]",-24.7% [at 30.8 µM]
O=C(/C=C/c1ccc(Cl)cc1)Nc1nccs1,inactive,inactive,,inactive,,,"2.3% [at 17.1 µM, percent relative to cAMP agonist control]",-6.03% [at 30.8 µM]
O=C(O)CN1C(=O)/C(=C\c2cc(Br)ccc2OCc2ccccc2F)SC1=S,35.5 µM (active),inactive,,inactive,,,"4.56% [at 17.1 µM, percent relative to cAMP agonist control]",18.9% [at 30.8 µM]
N#CC1=C(N)SC(N)=C(C#N)C1c1cccc(Oc2ccccc2)c1,67.5 µM (active),inactive,inactive,inactive,inactive,,,
Cc1[nH][nH]c(=O)c1C(c1c(C)[nH][nH]c1=O)c1cn(Cc2ccccc2Cl)c2ccccc12,75.7 µM (active),inactive,inactive,inactive,inactive,,,
Cc1ccc(-c2cc([C@H]3[C@@H]4C=CCC[C@@]4(C)C(=O)N3Cc3ccccc3)ccc2F)cc1,inactive,inactive,,inactive,,,"-2.1% [at 17.1 µM, percent relative to cAMP agonist control]",-9.39% [at 30.8 µM]
Fc1ccc(C(Nc2ccccn2)c2c[nH]c3ccccc23)cc1 (stereo not given),inactive,inactive,,inactive,,,"7.5% [at 17.1 µM, percent relative to cAMP agonist control]",-2.83% [at 30.8 µM]
